In PubChem BioAssay (NCI):
About 79,000 compounds went through this panel and 15% of them were active in at least one assay; those are over-represented in the sample as a whole. Values without a mark were called inactive. The source made the active and inactive calls. Cut-off read from the data, not from the text of the source: active = growth inhibition above about 70%; inactive = the rest.

Tests used:
[1] = NCI Yeast Anticancer Drug Screen. Data for the rad50 strain (AID 155);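 note: 0% = growth of vehicle-only cultures of the same strain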; conditions: S. cerevisiae rad50 strain growth inhibition, active compounds read high
Procedure, shortened: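 DNA repair mutant yeast, compound exposure, growth read-out; inhibition is taken relative to vehicle.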

[2] = NCI Yeast Anticancer Drug Screen. Data for the mec2-1 strain (AID 157); conditions: S. cerevisiae mec2-1 strain, active compounds read high
Procedure, shortened: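 Compounds were applied to mec2-1 yeast cells. Their growth was then compared with that of vehicle-treated cultures to give growth inhibition.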

[3] = NCI Yeast Anticancer Drug Screen. Data for the sgs1 mgt1 strain (AID 161);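 note: 0% = growth of cultures given vehicle only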; conditions: S. cerevisiae sgs1 mgt1 strain, active compounds read high
Procedure, shortened: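 Compounds are added to genetically altered yeast, and growth is compared with cultures given vehicle alone to give percent inhibition.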

[4] = NCI Yeast Anticancer Drug Screen. Data for the cln2 rad14 strain (AID 165);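 note: 0% = growth equal to vehicle treated cultures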; conditions: S. cerevisiae cln2 rad14 strain, active compounds read high
Procedure, shortened: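 Strain: cln2 rad14 yeast, altered in cell cycle control and DNA damage repair. Read-out: growth inhibition vs vehicle.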

[5] = NCI Yeast Anticancer Drug Screen. Data for the bub3 strain (AID 167); conditions: S. cerevisiae bub3 mutant strain, active compounds read high
Procedure, shortened: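 In this screen, a yeast mutant lacking normal mitotic checkpoint function is challenged with compound. Relative growth versus vehicle gives the inhibition value.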

[6] = NCI Yeast Anticancer Drug Screen. Data for the mlh1 rad18 strain (AID 175); conditions: S. cerevisiae mlh1 rad18 strain growth inhibition, active compounds read high
Procedure, shortened: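 A repair-deficient yeast strain is exposed to test compound, and growth is scored relative to vehicle-treated controls.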

[7] = at 5.0 µM (retest, dose inferred, filed as 0.5)
[8] = at 50.0 µM (retest, dose inferred, filed as 5.0)

SMILES	growth inhibition [1, 7]	growth inhibition [1, 8]	growth inhibition ([1]; at 50.0 µM)	growth inhibition [2, 7]	growth inhibition [2, 8]	growth inhibition ([2]; at 50.0 µM)	growth inhibition [3, 7]	growth inhibition [3, 8]	growth inhibition ([3]; at 50.0 µM)	growth inhibition [4, 7]	growth inhibition [4, 8]	growth inhibition ([4]; at 50.0 µM)	growth inhibition [5, 7]	growth inhibition [5, 8]	growth inhibition ([5]; at 50.0 µM)	growth inhibition [6, 7]	growth inhibition [6, 8]	growth inhibition ([6]; at 50.0 µM)
CNc1c(C(=O)Nc2ccccc2)c(=O)n(C)c(=O)n1C	99% (active)	99% (active)	62.9%	100% (active)	99% (active)	81% (active)	99% (active)	99% (active)	32.8%	99% (active)	99% (active)	2.3%	99% (active)	99% (active)	90.8% (active)	99% (active)	99% (active)	74.5% (active)
O=S(=O)(Sc1ccccc1)c1ccccc1	13%	98% (active)	79% (active)	11%	99% (active)	99.1% (active)	16%	99% (active)	99.3% (active)	5%	99% (active)	97% (active)	16%	99% (active)	97.3% (active)	20%	99% (active)	99% (active)
O=C(O)c1ccccc1N=N/C(=N\Nc1cc(S(=O)(=O)O)ccc1O)c1ccccc1	-7%	85% (active)	48.4%	-5%	49%	20.5%	-3%	95% (active)	46.5%	-3%	47%	-32%	1%	97% (active)	38.8%	-4%	74% (active)	44.5%
COC(=O)/C(Br)=C(\Br)c1ccccc1	6%	13%	-11.4%	6%	6%	24.1%	14%	-6%	36.7%	2%	6%	-18.6%	0%	21%	52.8%	22%	40%	21.7%
O=C(O)C(SC1=NNC2(C(=O)N1)c1ccccc1-c1ccccc12)SC1=NNC2(C(=O)N1)c1ccccc1-c1ccccc12	4%	96% (active)	97.5% (active)	-19%	92% (active)	96.3% (active)	2%	96% (active)	97.4% (active)	4%	66%	95.8% (active)	9%	93% (active)	98% (active)	-15%	95% (active)	97.3% (active)
